# Reference: PMC4336329 (PLoS ONE, 2015)
# The whole screen tested about 310,000 compounds, of which about 14,000 (4.5%) showed an effect of 50% or more. The effect is printed as a negative number. For the sample, strong results were picked, then their nearest neighbours and some compounds at random.
# Target: human ether-à-go-go-related gene (hERG) potassium channel (human, UniProt Q12809)
# Assay: primary screen, population patch clamp on CHO cells stably expressing hERG; higher = less effect of the substance
# 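Further: peak tail current of the secondary pulse compared with the same well before compound.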
# Sequence of human ether-à-go-go-related gene (hERG) potassium channel (Q12809 whole entry, looked up): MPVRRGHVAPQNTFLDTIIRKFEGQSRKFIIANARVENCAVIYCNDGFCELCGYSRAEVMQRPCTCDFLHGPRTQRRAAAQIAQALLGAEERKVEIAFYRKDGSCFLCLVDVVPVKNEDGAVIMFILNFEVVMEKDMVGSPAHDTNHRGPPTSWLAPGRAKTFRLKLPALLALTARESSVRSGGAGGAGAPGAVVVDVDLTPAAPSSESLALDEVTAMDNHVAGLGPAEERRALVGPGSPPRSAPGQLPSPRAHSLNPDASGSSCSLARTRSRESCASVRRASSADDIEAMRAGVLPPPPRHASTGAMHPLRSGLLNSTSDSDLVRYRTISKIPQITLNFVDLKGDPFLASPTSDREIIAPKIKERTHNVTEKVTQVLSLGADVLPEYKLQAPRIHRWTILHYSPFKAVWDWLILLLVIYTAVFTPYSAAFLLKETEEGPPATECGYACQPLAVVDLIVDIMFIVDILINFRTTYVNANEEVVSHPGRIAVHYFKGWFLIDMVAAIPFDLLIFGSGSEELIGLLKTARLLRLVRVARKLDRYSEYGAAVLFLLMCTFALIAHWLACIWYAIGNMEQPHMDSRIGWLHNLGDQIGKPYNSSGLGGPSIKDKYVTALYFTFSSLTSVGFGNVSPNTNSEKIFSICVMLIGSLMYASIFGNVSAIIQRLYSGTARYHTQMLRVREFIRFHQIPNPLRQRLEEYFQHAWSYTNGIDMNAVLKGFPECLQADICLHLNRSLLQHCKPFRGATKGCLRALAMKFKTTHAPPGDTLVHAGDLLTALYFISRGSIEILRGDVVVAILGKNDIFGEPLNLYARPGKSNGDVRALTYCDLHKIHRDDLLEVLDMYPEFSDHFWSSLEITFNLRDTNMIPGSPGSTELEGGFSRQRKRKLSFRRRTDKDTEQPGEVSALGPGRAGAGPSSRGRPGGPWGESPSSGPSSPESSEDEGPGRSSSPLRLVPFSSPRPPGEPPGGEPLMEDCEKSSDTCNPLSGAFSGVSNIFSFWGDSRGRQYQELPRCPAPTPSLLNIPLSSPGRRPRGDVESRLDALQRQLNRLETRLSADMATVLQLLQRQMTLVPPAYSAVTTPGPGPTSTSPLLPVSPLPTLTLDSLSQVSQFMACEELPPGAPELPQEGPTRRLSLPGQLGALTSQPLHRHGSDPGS
row,SMILES,"hERG current change (%, negative = inhibition) at 10uM [%]"
1,CCN(CC)CCCNC(=O)c1cn(CC)c2ccc(S(=O)(=O)N3CCc4ccccc4C3)cc2c1=O,-52.9
2,O=C(CCN1CCN(C(=O)c2ccco2)CC1)Nc1ccc(F)cc1,-22.4
3,C#CCOc1ccc(/C=C2/C(=O)N(c3cccc(C(=O)O)c3)N=C2C)cc1OC,-2.13
4,Cn1c(=O)c2c(n(C)c1=O)=NC1(CCCCC1)ON=2,-15.4
5,CC(=O)Cc1nsc(NC(=O)c2csc3c2CCCC3)n1,-8.24
6,O=C1c2ccccc2C(=O)N1CC(O)COCc1ccccc1 (stereo not shown),19.4
7,COc1cc(SC)ccc1C(=O)N(CC(=O)Nc1ccccc1Br)Cc1ccco1,-10.4
8,Cc1cc(C)c2sc(N(CCCN(C)C)C(=O)c3ccc(S(=O)(=O)N4CCc5ccccc5C4)cc3)nc2c1.Cl,4.44
9,CC(C)C[C@H]1CN=C(Nc2ccccc2)N1CC1CCCCCC1,-60.6
10,CC1CC(C)CN(C(=O)/C(=C\c2ccccc2)c2ccccc2)C1 (stereo not shown),-27.4
11,COc1ccc(C=Nc2cccc3ncccc23)cc1,4.44
12,CCOc1ccc(OCC(O)CN2CCN(S(=O)(=O)c3cccc(C(F)(F)F)c3)CC2)cc1.O=C(O)C(=O)O (stereo not shown),13.7
13,CC1(C)CC(N2CCN(Cc3ccccc3)CC2)=CC(=[N+]2CCCCC2)C1.[I-],7.04
14,CSc1ncccc1C(=O)N1CCCC(N2CCN(c3ccccc3F)CC2)C1 (stereo not shown),-12.4
15,O=C(Nc1ccc2c(c1)OCCO2)c1ccc(Br)cc1,-3.81
16,CCN(C(=O)C1CCN(c2nc(-c3ccc(OC)cc3)no2)CC1)c1ccccc1,-24.7
17,Br.N=c1n(CCc2ccccc2)c2ccccc2n1Cc1ccccc1F,-62.6
18,CCN(CC(=O)NC1CC1)S(=O)(=O)c1ccccc1,10
19,Cc1cc(N2CCN(C)CC2)nc2ccc(NC(=S)N3CCC4(CC3)OCCO4)cc12,-34
20,CCOc1ccccc1C1CC(c2ccc(Br)cc2)Nc2nc(N)nn21 (stereo not shown),-55.1
21,FC(F)(F)c1cc(-c2ccco2)nc(N2CCN(c3ccccc3)CC2)n1,1.67
22,COC(=O)c1ccc(N2CCN(C)CC2)c([N+](=O)[O-])c1,-63.4

row,SMILES,"hERG current change (%, negative = inhibition) at 10uM [%]"
1,Cc1ccc(C(=O)Nc2ccccc2N2CCCC2)cc1S(=O)(=O)N1CCOCC1,-51.2
2,COC(=O)c1c(NC(=O)C(C)(C)C)sc2c1CCN(Cc1ccccc1)C2.Cl,-34.7
3,COc1ccc(NC(=O)c2sccc2OS(=O)(=O)N(C)C)cc1,11.2
4,O=C(NNC(=O)c1nn(-c2ccc(F)cc2)ccc1=O)c1ccccc1Cl,-5
5,O=C(CSCc1cccc(CSCC(=O)Nc2ccccc2)n1)Nc1ccccc1,-67
6,CN(C/C(O)=C(\C#N)c1ccccc1)C1CCCCC1,-0.409
7,CCCc1cc(=O)[nH]c(SC/C=C/c2ccccc2)n1,9.33
8,CCn1ncc([C@@H]2C[C@H]3CN(Cc4cccc(Cl)c4)C(=O)[C@]34CCCN24)c1C,-33
9,Cn1c(Cc2cccc3ccccc23)nnc1SCC(=O)N1CCN(c2cccc(Cl)c2)CC1,-25.7
10,C=CCn1c(COc2ccc(Cl)cc2)nnc1SCC(=O)Nc1ccc(S(N)(=O)=O)cc1,-9.02
11,O=C(Nc1nnc(CCN2CCCCC2)s1)c1ccc(Br)cc1,-51.4
12,Cc1c(C(=O)NNC(=O)c2csc(N3CCOCC3)n2)oc2ccccc12,-38.7
13,Cc1sc(NC(=O)C2CCCCC2C(=O)O)c(C(N)=O)c1-c1ccc(C(C)C)cc1 (stereo not shown),-9.39
14,COC(=O)C(O)(c1ccc(NC(=O)c2ccco2)c(OC)c1)C(F)(F)F (stereo not shown),-6.24
15,C=CCc1ccc(OCC(O)CN2CCCCC2)c(OC)c1 (stereo not shown),-54.8
16,CCN1CCN(c2cc(C)c3cc(NC(=S)N4CCCC(C)C4)ccc3n2)CC1 (stereo not shown),-51.3
17,COc1ccccc1NC(=O)N1CCN(c2ccc3nncn3n2)CC1,-23.1
18,Cc1cc(Cl)c2oc(C(=O)N3CCC(O)(c4ccccc4)CC3)c(C)c2c1,8.87
19,CC(C)(C)c1nnc(N/N=C/c2ccccc2O)n(N)c1=O,-35
20,C[C@H](NC(=O)c1cc2c(cn1)[nH]c1ccccc12)C(=O)O,18.4
21,c1ccc(-n2nnnc2-c2cnc(-c3cccnc3)nc2-c2cccs2)cc1,-10.6
22,Cc1[nH]c2ccccc2c1C(c1ccccn1)N1CCC(C(N)=O)CC1 (stereo not shown),-11.4

row,SMILES,"hERG current change (%, negative = inhibition) at 10uM [%]"
1,CCOC(=O)c1c(NC(=O)COC(=O)Cc2n[nH]c(=O)c3ccccc23)sc(C(=O)N(C)C)c1C,-2.24
2,Cn1c2ccccc2c2ncn(CCCN3CCOCC3)c(=O)c21,-16.6
3,CC(=O)C1=C(O)C(=O)N(c2ccc(S(=O)(=O)Nc3nccs3)cc2)C1c1ccc([N+](=O)[O-])cc1 (stereo not shown),10.6
4,CCC(CO)NS(=O)(=O)c1cc(-c2nn(C)c(=O)c3ccccc23)ccc1C (stereo not shown),-3.69
5,Cc1ccc(CC2C(=O)N(c3cc(Cl)ccn3)C(=O)C2C)cc1 (stereo not shown),-9.63
6,CC(C)(C)NC(=O)CN1CCCN(C(=O)c2cccc(S(=O)(=O)N3CCc4ccccc43)c2)CC1,-7.51
7,CCOC(=O)Cn1c(=N)n(CCOc2cccc(C)c2)c2ccccc21.Cl,-62.2
8,O=S(=O)(Nc1ccccc1N1CCOCC1)c1ccc(F)c(Cl)c1,-18.6
9,COc1ccc(CCNC(=O)COC(=O)/C=C/c2ccc(OC)c(OC)c2)cc1,-16
10,Fc1cccc(CN2CCN3CCCC3C2C2CCCCC2)c1 (stereo not shown),-8.93
11,COc1ccc(CC(=O)NCC2CCCN(Cc3ccccc3OC)C2)cc1 (stereo not shown),10.5
12,CCOC(NC(=O)c1ccccc1)C(NC(=O)c1ccccc1)OCC (stereo not shown),-0.069
13,COc1ccc(C2c3ccc4ccccc4c3Oc3ncn4nc(Cc5ccccc5)nc4c32)cc1OC (stereo not shown),13.2
14,Cc1nn(-c2ccccc2)c2c1C(O)CC(C)(C)C2 (stereo not shown),17.8
15,Cn1c(CCN2CCCCC2)nc2cc([N+](=O)[O-])ccc21,-70.2
16,CCc1ccc(NC(=O)Nc2cc(C(=O)NCC3CCCO3)ccc2N2CC3CC(C2)c2cccc(=O)n2C3)cc1 (stereo not shown),-17.6
17,Brc1ccccc1C1=Nn2c(nnc2-c2ccccc2)SC1,14.5
18,CCN(c1ccccc1)S(=O)(=O)c1ccc(Cl)c(NC(=O)CSc2nnc(C)s2)c1,-24.2
19,CCCS(=O)(=O)N1CCN(S(=O)(=O)c2ccc(F)cc2)CC1,10.6
20,CCN(c1ccccc1)S(=O)(=O)c1ccc(Cl)c(NC(=O)COC(=O)c2ccc(O)cc2)c1,6.44
21,O=S(=O)(c1cccc(-c2nnc(SCc3ccc(Cl)cc3)o2)c1)N1CCCCC1,10.7
22,CCn1cc(C(=O)NCc2ccco2)c(=O)c2cc(S(=O)(=O)N3CCCC3)ccc21,-4.37

row,SMILES,"hERG current change (%, negative = inhibition) at 10uM [%]"
1,Cc1ccc2c(c1)C(c1ccccc1)N(C(=O)c1c(F)cccc1Cl)CC(=O)N2 (stereo not shown),-22.3
2,Cc1nc2sc3c(c2c2nnc(SCC(=O)NCc4ccco4)n12)CCCC3,-28.2
3,CC1=CC(=O)C(C(C)C)=C/C1=N/OC(=O)c1cccc([N+](=O)[O-])c1,7.36
4,CCOC(=O)C1(Cc2cccc(Cl)c2)CCCN(C(=O)c2cnn(CC)c2)C1 (stereo not shown),-6.39
5,OCCC1CN(Cc2ccon2)CCN1Cc1ccccc1 (stereo not shown),9.42
6,Clc1ccc(Cl)c(OCCCCNCc2ccccc2)c1.O=C(O)C(=O)O,-71.5
7,Cc1ccc(C(=O)Cn2ncsc2=N)cc1,-12.5
8,COc1ccc(-c2ccc(/C=N/N3C(=O)C4C5C=CC(C6CC56)C4C3=O)o2)c([N+](=O)[O-])c1 (stereo not shown),-58.9
9,COc1cc2c(cc1OC)CN(C(=O)/C=C/c1ccc(F)cc1)CC2,-22.2
10,Cc1nc2c(-c3ccccc3)c(C)nn2c(C)c1CC(=O)O,5.02
11,C/C(=N\NC(=O)COc1ccccc1-c1ccccc1)c1cccnc1,-53.9
12,CN(c1ccc(OCC(=O)OCC(=O)Nc2c(F)c(F)c(F)c(F)c2F)cc1)S(=O)(=O)c1ccc(F)cc1,8.61
13,CCC(C)NC(=O)CSc1nc2c(sc(=S)n2Cc2ccco2)c(=O)n1-c1ccccc1 (stereo not shown),-9.99
14,N#Cc1ccc(OCC(=O)N(C2CCCCC2)C2CCS(=O)(=O)C2)cc1 (stereo not shown),-50.1
15,COc1cc(-c2nc(C(=O)NC3CCCCC3)cc3c2[nH]c2ccccc23)cc(OC)c1OC,-8.67
16,COc1ccc(N2CCN(c3ccc4nnc(CCC(=O)Nc5ccc(C)cc5)n4n3)CC2)cc1,-70.1
17,Cc1cc(Cl)ccc1NC(=O)CN1CCN(C(=O)c2ccco2)CC1,-73.6
18,O=C(CSc1ccc2nnc(-c3ccccn3)n2n1)NCc1ccco1,-63.1
19,Cc1cc(/C=C(/C#N)C(=O)Nc2ccccc2)c(C)n1-c1cccnc1,-28.5
